Laboratory results published in PubChem BioAssay (NCATS).
Results filed as inconclusive are left out. Entries that show only a call come without a potency. Active and inactive are the calls of the source. The call rests on the fitted dose curve; in most records, active means well fitted curve in the direction sought with a large enough effect; inconclusive means small, poorly fitted or top-dose-only effect, or another doubt; inactive means no such curve, though single readings can be large; an effect the other way counts as inactive or inconclusive.

Assays:
[1] = Quantitative High-Throughput drug screen in 47 multiple myeloma cell lines against the NCATS MIPE library collection: FR4_PLB cell viability assay (AID 1918924; further: nearly all actives have a fitted effect of over 35% in size); settings: FR4_PLB myeloma cells viability, CellTiter-Glo ATP, 48 h; series mostly up to 45.8 µM
Procedure, shortened: (§1)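 Luminescent ATP measurement with CellTiter-Glo gives viability, scaled between DMSO-only wells (100%) and media-only wells (0%). Cells, 500 per well, faced library compounds for 48 hours at 37C.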

[2] = Quantitative High-Throughput drug screen in 47 multiple myeloma cell lines against the NCATS MIPE library collection: Delta47_JCRB cell viability assay (AID 1918925; further: nearly all actives have a fitted effect of over 45% in size); settings: Delta47 myeloma viability, CellTiter-Glo ATP, 48 h; series mostly up to 45.8 µM
Procedure, shortened: (§2)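 Relative luminescence from CellTiter-Glo served as the viability signal, referenced to DMSO-treated (100%) and cell-free medium (0%) controls. Treatment lasted 48 hours at 37C with 500 cells per well.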

[3] = Quantitative High-Throughput drug screen in 47 multiple myeloma cell lines against the NCATS MIPE library collection: ARP1_JJKsccF8 cell viability assay (AID 1918928; further: nearly all actives have a fitted effect of over 40% in size); settings: ARP1 myeloma cells viability, CellTiter-Glo ATP, 48 h; series mostly up to 45.8 µM
Procedure, shortened: (§3)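 ATP readout (CellTiter-Glo), 48 h drug incubation, 37 °C/5% CO2, 500 cells per well; normalisation to DMSO (100%) and media-only (0%) controls.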

[4] = Quantitative High-Throughput drug screen in 47 multiple myeloma cell lines against the NCATS MIPE library collection: ARD_JJKsccE7 cell viability assay (AID 1918929); settings: ARD myeloma cell line viability, CellTiter-Glo, 48 h; series mostly up to 45.8 µM
Procedure, shortened: as §2

[5] = Quantitative High-Throughput drug screen in 47 multiple myeloma cell lines against the NCATS MIPE library collection: KMM1_JCRB cell viability assay (AID 1918960); settings: KMM1 myeloma viability, CellTiter-Glo ATP luminescence, 48 h; series mostly up to 45.8 µM; further: nearly all actives have a fitted effect of over 30% in size
Procedure, shortened: as §3

[6] = Quantitative High-Throughput drug screen in 47 multiple myeloma cell lines against the NCATS MIPE library collection: KHM11_PLB cell viability assay (AID 1918962); settings: KHM11 myeloma cell viability, CellTiter-Glo ATP luminescence, 48 h; series mostly up to 45.8 µM; further: nearly all actives have a fitted effect of over 35% in size
Procedure, shortened: as §1

[7] = Quantitative High-Throughput drug screen in 47 multiple myeloma cell lines against the NCATS MIPE library collection: JIM3_ECACC cell viability assay (AID 1918963; further: nearly all actives have a fitted effect of over 35% in size); settings: JIM3 myeloma viability, CellTiter-Glo ATP, 48 h; series mostly up to 45.8 µM
Procedure, shortened: as §1

[8] = Quantitative High-Throughput drug screen in 47 multiple myeloma cell lines against the NCATS MIPE library collection: JIM1_ECACC cell viability assay (AID 1918964); settings: JIM1 myeloma viability, CellTiter-Glo ATP luminescence, 48 h; series mostly up to 45.8 µM
Procedure, shortened: as §2

[9] = Quantitative High-Throughput drug screen in 47 multiple myeloma cell lines against the NCATS MIPE library collection: JJN3_DSMZ cell viability assay (AID 1918966; further: nearly all actives have a fitted effect of over 50% in size); settings: JJN3 myeloma cells viability, CellTiter-Glo ATP, 48 h; series mostly up to 45.8 µM
Procedure, shortened: as §2

[10] = Quantitative High-Throughput drug screen in 47 multiple myeloma cell lines against the NCATS MIPE library collection: H1112_PLB cell viability assay (AID 1918967; further: nearly all actives have a fitted effect of over 30% in size); settings: H1112 myeloma cells viability, ATP luminescence, 48 h; series mostly up to 45.8 µM
Procedure, shortened: as §2

[11] = Quantitative High-Throughput drug screen in 47 multiple myeloma cell lines against the NCATS MIPE library collection: Karpas25_ECACC cell viability assay (AID 1918968; further: nearly all actives have a fitted effect of over 35% in size); settings: Karpas25 myeloma viability, CellTiter-Glo ATP, 48 h; series mostly up to 45.8 µM
Procedure, shortened: as §2

[12] = Quantitative High-Throughput drug screen in 47 multiple myeloma cell lines against the NCATS MIPE library collection: EJM_DSMZ cell viability assay (AID 1918926; further: nearly all actives have a fitted effect of over 30% in size); settings: EJM myeloma cell viability, CellTiter-Glo ATP, 48 h; series mostly up to 45.8 µM
Procedure, shortened: as §2

[13] = Quantitative High-Throughput drug screen in 47 multiple myeloma cell lines against the NCATS MIPE library collection: AMO1_DSMZ cell viability assay (AID 1918927; further: nearly all actives have a fitted effect of over 30% in size); settings: AMO1 myeloma cells viability, CellTiter-Glo ATP luminescence, 48 h; series mostly up to 45.8 µM
Procedure, shortened: as §2

[14] = Quantitative High-Throughput drug screen in 47 multiple myeloma cell lines against the NCATS MIPE library collection: Karpas620_DSMZ cell viability assay (AID 1918959); settings: Karpas620 myeloma viability, CellTiter-Glo ATP luminescence, 48 h; series mostly up to 45.8 µM; further: nearly all actives have a fitted effect of over 30% in size
Procedure, shortened: as §1

[15] = Quantitative High-Throughput drug screen in 47 multiple myeloma cell lines against the NCATS MIPE library collection: INA6_PLB cell viability assay (AID 1918965; further: nearly all actives have a fitted effect of over 55% in size); settings: INA6 myeloma viability, CellTiter-Glo ATP luminescence, 48 h; series mostly up to 45.8 µM
Procedure, shortened: (§4)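 Steps: seed 500 cells per well; pin-transfer MIPE 4.0 library; incubate 48 h at 37C, 5% CO2, humidified; add CellTiter-Glo, 5 min room temperature; read luminescence.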

[16] = Quantitative High-Throughput drug screen in 47 multiple myeloma cell lines against the NCATS MIPE library collection: KMS12BM_JCRB cell viability assay (AID 1918971); settings: KMS12BM myeloma viability, CellTiter-Glo ATP, 48 h; series mostly up to 45.8 µM; further: nearly all actives have a fitted effect of over 35% in size
Procedure, shortened: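 Myeloma cells (500 per well) were exposed to MIPE 4.0 compounds by pin transfer and incubated 48 hours at 37C, 5% CO2. Viability was read as ATP by CellTiter-Glo luminescence, normalised to DMSO (100%) and media-only (0%) wells.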

[17] = Quantitative High-Throughput drug screen in 47 multiple myeloma cell lines against the NCATS MIPE library collection: KMS27_JCRB cell viability assay (AID 1918970); settings: KMS27 myeloma cells, CellTiter-Glo ATP viability, 48 h; series mostly up to 45.8 µM; further: nearly all actives have a fitted effect of over 30% in size
Procedure, shortened: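 CellTiter-Glo luminescence after 48 h drug exposure at 37 °C; 500 cells/well, 1536-well format, pin-tool compound addition; DMSO = 100%, media-only = 0% viability.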

[18] = Quantitative High-Throughput drug screen in 47 multiple myeloma cell lines against the NCATS MIPE library collection: Karpas417_ECACC cell viability assay (AID 1918961); settings: Karpas417 myeloma viability, CellTiter-Glo ATP luminescence, 48 h; viability (% of DMSO): at 45.8 µM (top of the series) unless noted
Procedure, shortened: as §4
Potency means the concentration at half of the fitted maximal effect.

Structure (SMILES)	Potency [1]	Potency [2]	Potency [3]	Potency [4]	Potency [5]	Potency [6]	Potency [7]	Potency [8]	Potency [9]	Potency [10]	Potency [11]	Potency [12]	Potency [13]	Potency [14]	Potency [15]	Potency [16]	Potency [17]	Potency [18]	viability (% of DMSO) [18]
Cc1[nH]c(=O)c(C#N)cc1-c1ccc2nccn2c1	inactive	inactive	inactive	inactive	inactive	inactive	inactive	inactive	inactive	inactive	inactive	–	–	–	–	–	–	–	–
CS(=O)(=O)Oc1ccc2c(NC(N)=O)c(C(=O)c3ccc(Cl)cc3Cl)oc2c1	inactive	14.8 µM (active)	–	8.33 µM (active)	–	–	–	–	–	18.7 µM (active)	4.69 µM (active)	inactive	9.35 µM (active)	10.5 µM (active)	5.26 µM (active)	inactive	–	–	–
NC(=O)c1ccc(I)c([N+](=O)[O-])c1	inactive	18.7 µM (active)	inactive	inactive	inactive	–	18.7 µM (active)	–	–	inactive	23.5 µM (active)	inactive	–	–	–	–	–	–	–
Nc1cccc(S(=O)(=O)N2CCCN(S(=O)(=O)c3ccc4c(c3)OCCO4)CC2)c1	inactive	0.833 µM (active)	–	inactive	inactive	–	–	–	–	–	–	–	4.18 µM (active)	inactive	inactive	–	inactive	–	–
CCOc1ccc(Cc2cc([C@@H]3O[C@H](CO)[C@@H](O)[C@H](O)[C@@H]3O)ccc2Cl)cc1	inactive	inactive	inactive	–	–	–	20.9 µM (active)	–	inactive	–	18.7 µM (active)	–	14.8 µM (active)	–	inactive	inactive	16.6 µM (active)	–	–
CCN(c1ccccc1)c1cc(NC)[n+](C)c(C)n1	inactive	inactive	23.5 µM (active)	13.2 µM (active)	inactive	0.235 µM (active)	inactive	inactive	–	inactive	–	–	0.743 µM (active)	inactive	inactive	14.8 µM (active)	6.62 µM (active)	–	–
Cc1cn[nH]c1	0.0526 µM (active)	0.296 µM (active)	–	–	0.526 µM (active)	–	–	–	1.48 µM (active)	6.62 µM (active)	0.59 µM (active)	0.105 µM (active)	–	–	–	0.0132 µM (active)	0.264 µM (active)	–	–
COCCNCCCn1c(C(=O)CF)c(-c2ccc(C)cc2)c2c(N)ncnc21	13.2 µM (active)	inactive	–	–	–	–	inactive	inactive	–	–	–	–	–	–	16.6 µM (active)	–	–	–	–
Cc1cc2c(F)c(Oc3ncnn4cc(OC[C@@H](C)O)c(C)c34)ccc2[nH]1	inactive	16.6 µM (active)	–	–	–	–	–	inactive	–	–	–	–	4.69 µM (active)	inactive	18.7 µM (active)	–	–	–	–
CCn1c(-c2nonc2N)nc2c(C#CC(C)(C)O)ncc(OC[C@H]3CCCNC3)c21	14.8 µM (active)	0.0469 µM (active)	0.59 µM (active)	0.148 µM (active)	–	7.43 µM (active)	9.35 µM (active)	–	–	14.8 µM (active)	1.18 µM (active)	–	–	–	4.18 µM (active)	14.8 µM (active)	0.418 µM (active)	–	–
O=C(C=Cc1ccc(/C=C/C(=O)Nc2ccc(C3=NCCN3)cc2)cc1)Nc1ccc(C2=NCCN2)cc1	inactive	inactive	inactive	inactive	inactive	–	inactive	–	–	inactive	inactive	inactive	–	inactive	–	–	inactive	–	–
Cc1oncc1C(=O)Nc1ccc(C(F)(F)F)cc1	inactive	–	–	inactive	inactive	–	–	inactive	inactive	14.8 µM (active)	–	20.9 µM (active)	inactive	inactive	–	–	inactive	–	–
NC(=O)c1cnccn1	inactive	inactive	inactive	inactive	inactive	–	inactive	inactive	inactive	–	inactive	–	inactive	inactive	inactive	–	inactive	–	–
CCOc1cc(C=C2C(=O)N(c3ccccc3)N=C2C)cc(Cl)c1OCC(=O)OC	inactive	9.35 µM (active)	–	–	–	–	–	–	–	–	8.33 µM (active)	18.7 µM (active)	inactive	–	–	–	–	8.33 µM (active)	–
COCC(=O)NCC=Cc1ccc2ncnc(Nc3ccc(Oc4ccc(C)nc4)c(C)c3)c2c1	26.4 µM (active)	14.8 µM (active)	–	11.8 µM (active)	8.33 µM (active)	–	16.6 µM (active)	16.6 µM (active)	23.5 µM (active)	–	6.62 µM (active)	–	–	–	10.5 µM (active)	–	–	10.5 µM (active)	–
c1ccc([C@H]2CN3CCSC3=N2)cc1	inactive	–	inactive	inactive	inactive	–	inactive	–	–	–	inactive	inactive	inactive	inactive	–	inactive	inactive	–	–
CN1CCN(CCCN2c3ccccc3Sc3ccc(C(F)(F)F)cc32)CC1	inactive	4.69 µM (active)	–	inactive	inactive	10.5 µM (active)	8.33 µM (active)	inactive	–	7.43 µM (active)	4.18 µM (active)	inactive	inactive	–	9.35 µM (active)	inactive	–	–	113% (active)
